Compound activity: PubChem, National Center for Advancing Translational Sciences (NCATS)
The list is not random: actives were taken first. Their share in the collection is about 5.6%.
PKM2 activator: qHTS Assay for Activators of Human Muscle isoform 2 Pyruvate Kinase. Potency, µM (top dose mostly 57.5 µM), usual class: activators. 260,000 compounds, 0.34% hits. AID 1631, 2009. purified PKM2, Kinase-Glo ATP luminescence, activation; response scale: 0% is enzyme alone, no compound. Pyruvate kinase PKM (Homo sapiens), P14618; note: nearly all actives have a fitted effect of over 55% in size
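Purified hPK-M2 (>95% pure) converted ADP (0.1 mM final) to ATP with 0.5 mM PEP in 50 mM imidazole pH7.2, KCl, MgCl2, Tween 20, BSA; 1 h at room temperature. ATP detected by Kinase-Glo luminescence.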
CtBP-E1A blk: qHTS Assay for Inhibitors of the CtBP/E1A Interaction. CtBP / adenovirus E1A interaction (AlphaScreen). AlphaScreen GST-E1A/His-CtBP binding, 1536-well; active compounds read low. activity change, % (no concentration beside the values). 340,000 compounds, 0.49% hits; in the data active = activity change below about -65%; inconclusive = mostly about -30% to -63%
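AlphaScreen with 125 nM GST-E1A and 125 nM His-CtBP (5X stocks) in Tris pH 8.0, 300 mM NaCl, BSA, Tween 20, TCEP. Compounds preincubated 2 h at 37 deg C, then glutathione donor/nickel acceptor beads added for 1 h at 37 deg C in dark.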
VP16 counter: VP16 counterscreen qHTS for inhibitors of ROR gamma transcriptional activity | Drosophila S2 Gal4-VP16 UAS-luciferase, luminescence, 20 h | Potency, µM (doses to about 53.6 µM), hits mostly inhibitors | 310,000 compounds, 3.5% hits;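 note: Gal4-VP16 expression switched on by copper sulfate through the metallothionein promoter; nearly all actives have a fitted effect of over 50% in size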
Six1-Eya2 inh: qHTS Assay for Inhibitors of the Six1/Eya2 Interaction; Homeobox protein SIX1 (Homo sapiens) + Protein phosphatase EYA2 (Homo sapiens), …; AlphaScreen GST-Six1/His-Eya2 binding, biochemical; active compounds read low; activity change, % (test concentration not listed); 360,000 compounds, 0.56% hits; in the data active = activity change below about -65%; inconclusive = mostly about -30% to -63%
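GST-Six1 + His-Eya2 (5X stock: 250/500 nM); Tris pH 8.0, 300 mM NaCl, 0.05% BSA, 0.02% Tween 20; GSH donor/Ni acceptor beads; 1 h 37 °C dark; AlphaScreen readout.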
RORgamma inh: qHTS for inhibitors of ROR gamma transcriptional activity. Nuclear receptor ROR-gamma (Mus musculus), P51450. Drosophila S2 Gal4-RORgamma UAS-luciferase reporter, 20 h. Potency, µM (top dose mostly 53.6 µM), usual class: inhibitors. 310,000 compounds, 5.4% hits; note: nearly all actives have a fitted effect of over 60% in size
Target sequence (P51450 whole entry, looked up, the tested form may be a part): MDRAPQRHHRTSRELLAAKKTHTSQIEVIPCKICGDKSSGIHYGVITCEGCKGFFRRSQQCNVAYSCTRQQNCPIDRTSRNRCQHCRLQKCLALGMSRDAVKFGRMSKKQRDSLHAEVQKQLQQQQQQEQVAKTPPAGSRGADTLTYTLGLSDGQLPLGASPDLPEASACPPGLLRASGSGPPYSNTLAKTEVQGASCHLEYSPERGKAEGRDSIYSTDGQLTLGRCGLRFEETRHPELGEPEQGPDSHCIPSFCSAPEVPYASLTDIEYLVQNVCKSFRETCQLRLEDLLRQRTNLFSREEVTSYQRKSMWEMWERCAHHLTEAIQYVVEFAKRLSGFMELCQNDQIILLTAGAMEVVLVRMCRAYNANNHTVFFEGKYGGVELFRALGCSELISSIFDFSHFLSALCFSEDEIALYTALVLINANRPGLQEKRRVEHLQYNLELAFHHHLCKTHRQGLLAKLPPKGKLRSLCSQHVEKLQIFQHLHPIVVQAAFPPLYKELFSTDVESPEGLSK
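ROR gamma transcriptional activity was tracked as Gal4-UAS luciferase output in stably transfected Drosophila Schneider cells, with compound added 1 hr before 700 uM copper sulfate induction and a 20 hr ambient-temperature incubation.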
Of the large screens only hits and unclear results are named; the others gave an inactive call; ! = not confirmed by another sample. Unless noted, calls come from the whole dose curve; as a rule, active = well fitted curve in the direction sought with a large enough effect; inconclusive = small, poorly fitted or top-dose-only effect, or another doubt; inactive = no such curve, though single readings can be large; an effect the other way counts as inactive or inconclusive.

COC(=O)[C@@]1(Cc2ccccc2)[C@H]2C(=O)N(C)C(=O)[C@H]2[C@H]2CN=C(SC)N21	none (no result: PKM2 activator, VP16 counter, RORgamma inh)
CC(C)(C)OC(=O)NCC12C=CC(O1)C1C(=O)N(Cc3ccccc3)C(=O)C12 (stereo not drawn)	VP16 counter inconclusive, RORgamma inh inconclusive
C/C(=N\S(=O)(=O)c1ccc(C)cc1)NC(=S)Nc1ccccc1	RORgamma inh 11µM
CCCCNC(=O)Nc1nnc(-c2ccccc2)o1	VP16 counter 5.62µM, RORgamma inh 3.98µM
Cn1c(C2CCCCC2)nc2cc(N)ccc21	none (no result: CtBP-E1A blk)
COC(=O)C(c1ccccc1Cl)N1CCc2sccc2C1 (stereo not drawn)	VP16 counter inconclusive, RORgamma inh 3.5µM! (no result: PKM2 activator, CtBP-E1A blk, Six1-Eya2 inh)
O=C(N/N=C/c1ccc([N+](=O)[O-])o1)c1cc(-c2ccncc2)nc2ccccc12	none
COc1cc([C@@H]2Oc3cc([C@H]4Oc5cc(O)cc(O)c5C(=O)[C@H]4O)ccc3O[C@H]2CO)ccc1O	none (no result: PKM2 activator, CtBP-E1A blk, Six1-Eya2 inh)
Cc1c(Cl)c(-c2n[nH]c(=S)n2CC(C)C)nn1C	VP16 counter inconclusive, RORgamma inh 12.6µM
CCc1nn(CC(=O)N2CCN(c3ccc(OC)cc3)CC2)c(=O)c2cc3occc3n12	none (no result: PKM2 activator)
CCN(CC(=O)Nc1cccc(S(=O)(=O)N2CCCC2)c1)CC(=O)Nc1ccccc1OC	RORgamma inh 11.2µM
CCCn1c(NC(=O)c2cccc(C)c2C)nc2ccccc21	VP16 counter 2.2µM, RORgamma inh 2µM
Cc1ccc(C(=O)NNC(=O)c2cc3ccccc3cc2O)cc1	VP16 counter inconclusive, RORgamma inh 14.1µM
c1ccc2c(Nc3nc4c(s3)CCCC4)cccc2c1	VP16 counter inconclusive, RORgamma inh 13µM
O=C(Nc1nc2ccccc2[nH]1)c1ccccc1O	VP16 counter 6.31µM, RORgamma inh 12.6µM (no result: PKM2 activator)
O=C(CSc1nnc(Cc2cccs2)n1Cc1ccco1)Nc1cccc(Cl)c1	VP16 counter 11µM, RORgamma inh inconclusive
Clc1cccc(/C=N/Nc2nc(Cl)nc3ccccc23)c1	CtBP-E1A blk inconclusive, Six1-Eya2 inh inconclusive, RORgamma inh 2µM
CCn1c(SC(C)C(=O)O)nc2sc3c(c2c1=O)CCC3 (stereo not drawn)	VP16 counter 7.08µM, RORgamma inh 5.62µM
Cc1nc2ccccn2c1C(=O)OCC#N	none
CS(=O)(=O)c1ccccc1-c1nnc(NC(=O)C2=COCCO2)o1	none (no result: PKM2 activator, VP16 counter, RORgamma inh)
CC(=O)Nc1nc(C)c(-c2csc(Nc3ccc(O)cc3)n2)s1	CtBP-E1A blk inconclusive, RORgamma inh inconclusive
Cc1ccnc(Nc2nc(-c3c(C)nc4sccn34)cs2)c1	CtBP-E1A blk -78, VP16 counter inconclusive, Six1-Eya2 inh -68
Cc1ccccc1-c1cc(C(=O)Nc2nc3c(s2)CCCC3)c2ccccc2n1	RORgamma inh 10µM
Cc1nc(NCCc2ccc(S(N)(=O)=O)cc2)c2c(C)c(C)sc2n1	VP16 counter 10µM, RORgamma inh 10µM
O=C(Nc1ccon1)c1ccc(S(=O)(=O)N2CCOCC2)cc1	none (no result: CtBP-E1A blk)
CN(C)C(=O)CNC(=O)CN1C(=O)NC2(CCCc3sccc32)C1=O (stereo not drawn)	none (no result: PKM2 activator)
Cc1nc(-c2ccccn2)nc(N(C)c2ccccc2)c1Cl	VP16 counter 1.6µM, RORgamma inh 0.32µM (no result: PKM2 activator)
CC(C)(C)N1C(=O)[C@@H]2[C@H]3C(=CC[C@H]2C1=O)C(=O)[C@H]1O[C@H]1[C@H]3O	VP16 counter inconclusive, RORgamma inh 1.41µM (no result: PKM2 activator, CtBP-E1A blk, Six1-Eya2 inh)
CCNC(=S)NC1CC2CCC(C1)N2Cc1ccccc1 (stereo not drawn)	none
COc1ccc(C(=O)N2CCN(c3ncnc4c(-c5ccccc5)nsc34)CC2)cc1	none
CCOC(=O)c1cnc(-n2nc(C)cc2C)nc1NCCc1ccccc1	CtBP-E1A blk inconclusive, VP16 counter 1.8µM, RORgamma inh 0.89µM
Cc1ccc(Cl)cc1S(=O)(=O)N1CCC(C(=O)NC2CCN(Cc3ccccc3)CC2)CC1	VP16 counter 22µM, RORgamma inh inconclusive
COc1ccccc1NC(=S)NCc1ccccc1Cl	VP16 counter 7.1µM, RORgamma inh 8.9µM
